Results filed as inconclusive are left out. Active and inactive are the calls of the source.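 Rule for the calls, unless noted: active = cell viability at or below a set limit in both duplicate runs, the limit being the all-compound median minus 4 SD (cut at about 23% in these data, passing the limit was not always enough); inconclusive = no clear call, values can overlap the other calls; inactive = the rest.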
Key:
[1] = reducers of endogenous Her2 protein level, primary screen, SKBR3 breast tumor cells, AlphaScreen, ATP viability (AID 461;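 active = Her2 level under about 52% in both replicate screens, with viability over 70% of control, limit read from the data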;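 for Her2 level: lower value means less Her2 protein in the cells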;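 for viability: percent of carrier control wells set as 100% viability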); details: 18-24 h, measured here: SKBR3 viability, ATP luminescence, at 10 µM
[2] = target: Receptor tyrosine-protein kinase erbB-2 (Homo sapiens) (UniProt P04626); assay: as above; details: 18-24 h, at 10 µM, stronger effect = lower value
[3] = SK-BR-3 cell growth inhibitors, pilot screen, 24 h, human (AID 572;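 active = viability at or below 10% of carrier control in both of two separate runs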;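 note: compound exposure lasted between 18 and 24 h rather than exactly 24 h; 100% = carrier-treated control wells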); details: SK-BR-3 viability, CellTiter-Glo luminescence, at 10 µM, stronger effect = lower value
[4] = HUVEC growth inhibition – cell-based, human, primary screen (AID 575;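 active = viability at or below 30% in both replicate assays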;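 note: 100% = median of untreated cell wells with 0.1% DMSO on each plate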); details: HUVEC proliferation, CellTiter-Glo luminescence, 72 h; at 10 µM; stronger effect = lower value
[5] = growth inhibitors of H69AR lung tumor, primary screen, human, duplicate replicates (AID 580;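 active = viability at or under a set limit in both replicates, limit being median viability minus 3 SD, cut at about 48% in these data, passing the limit was not always enough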;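 note: 100% = mean luminescence of untreated wells and 0% = no signal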); details: H69AR lung tumor cells viability, ATP luminescence, 72 h; at 10 µM; stronger effect = lower value
[6] = reversal of MRP1-mediated doxorubicin resistance, pilot screen, H69AR cells, doxorubicin co-treatment (AID 601;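 active = viability loss from added drug above about 55%, and viability with drug at most 40%, in both replicates, limit read from the data, passing the limit was not always enough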); details: CellTiter-Glo, 72 h, at 10 µM; for differential viability (reversal): stronger effect = higher value
[7] = 384-well plate pilot, post-Golgi transport modulator project, inhibition of yeast transport mutant growth (AID 636; in the data active = inhibition above about 31%); details: absorbance 615 nm, about 18 h, stronger effect = higher value
[8] = growth suppression of yeast trafficking mutant, preliminary HTS, modulators of trafficking downstream of Golgi apparatus project, 1536-format plate, OD 615 nm (AID 637; in the data active = inhibition above about 30%); details: yeast transport mutant growth, absorbance 615 nm, 18 h; stronger effect = higher value
[9] = OD615 S. cerevisiae growth inhibition, permissive medium, pilot counter-assay, permissive growth control for S. cerevisiae lifespan shortening project (AID 705;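 active = growth inhibition above 25% in both replicates, a cutoff set 3 SD above the mean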); details: OD615, 24 h, at 10 µM, stronger effect = higher value
[10] = Restrictive medium S. cerevisiae growth inhibition, OD615, pilot screen of yeast lifespan reduction project, restrictive growth control (AID 706;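 active = growth inhibition above a set limit, 3 SD over mean compound inhibition, in both replicates, cut at about 43% in these data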;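 note: modified DeaD lifespan yeast strain shifted to restrictive glucose medium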); details: OD615, 48 h, at 10 µM, stronger effect = higher value
[11] = viability gain of MRP-1-high H69AR cells under doxorubicin, pilot screen, MRP-1 activator project, CellTiter-Glo, duplicate (AID 807;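 active = viability increase at or above a cutoff of the median across tested compounds plus 3 SD, cut at about 8.5% in these data, passing the limit was not always enough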;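 note: compound pretreatment 18-22 h then 72 h combined with doxorubicin; 0% = doxorubicin alone and 100% = vehicle without doxorubicin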); details: H69AR viability with doxorubicin, CellTiter-Glo luminescence; at 10 µM; stronger effect = higher value
[12] = growth suppression of beta-catenin knockout HCT116, pilot screen, human colon tumor cells (AID 823); details: CellTiter-Glo, 60 h, at 10 µM, stronger effect = lower value;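 note: 0% = wells killed by 20 µM Hyamine and 100% = untreated DMSO cell wells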
[13] = growth suppression of PTEN-deleted HCT116, pilot screen, cell-based, HCT116 clonal line, CellTiter-Glo (AID 824;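 active = viability at or below 27.92% in each of two runs, the all-compound median minus 4 SD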;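 note: 0% = 20 µM Hyamine control and 100% = vehicle cell control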); details: 60 h, at 10 µM, stronger effect = lower value
[14] = inhibitors of the yeast RAM network, pilot screen, dse1pr::URA3 reporter, 5-FOA selection (AID 869;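 active = inhibition over a set limit, the all-compound mean plus 3 SD, in both replicate runs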;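 note: 0% = DMSO wells with no growth and 100% = 10 µM 1-NA-PP1 with full growth; RAM network block rescues cells from 5-FOA so hits raise OD615 growth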); details: S. cerevisiae dse1pr::URA3 5-FOA growth, OD615, 2 d; at 10 µM; stronger effect = higher value; strain carries analog-sensitive mutant Cbk1 kinase
[15] = RAM signaling pathway blockade in yeast – S. cerevisiae, Pdr1DBD-CYC8 efflux-inhibited sensitized strain, primary screen (AID 1298;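 active = RAM network inhibition above 8.4% in each of two replicates, 3 SD over the compound average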;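 note: 0% = DMSO untreated cells without growth and 100% = 10 µM 1-NA-PP1 full growth; higher means more yeast growth rescued from 5-FOA killing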); details: S. cerevisiae cbk1-as DSE1-URA3 strain, 5-FOA growth OD615, 2 d; at 50 µM; stronger effect = higher value
[16] = H69AR cells + 2 uM doxorubicin, measured here: viability with 2 uM doxorubicin, stronger effect = lower value
[17] = H69AR cells, compound alone cytotoxicity

Chain of Receptor tyrosine-protein kinase erbB-2 (Homo sapiens) (P04626 whole entry, looked up): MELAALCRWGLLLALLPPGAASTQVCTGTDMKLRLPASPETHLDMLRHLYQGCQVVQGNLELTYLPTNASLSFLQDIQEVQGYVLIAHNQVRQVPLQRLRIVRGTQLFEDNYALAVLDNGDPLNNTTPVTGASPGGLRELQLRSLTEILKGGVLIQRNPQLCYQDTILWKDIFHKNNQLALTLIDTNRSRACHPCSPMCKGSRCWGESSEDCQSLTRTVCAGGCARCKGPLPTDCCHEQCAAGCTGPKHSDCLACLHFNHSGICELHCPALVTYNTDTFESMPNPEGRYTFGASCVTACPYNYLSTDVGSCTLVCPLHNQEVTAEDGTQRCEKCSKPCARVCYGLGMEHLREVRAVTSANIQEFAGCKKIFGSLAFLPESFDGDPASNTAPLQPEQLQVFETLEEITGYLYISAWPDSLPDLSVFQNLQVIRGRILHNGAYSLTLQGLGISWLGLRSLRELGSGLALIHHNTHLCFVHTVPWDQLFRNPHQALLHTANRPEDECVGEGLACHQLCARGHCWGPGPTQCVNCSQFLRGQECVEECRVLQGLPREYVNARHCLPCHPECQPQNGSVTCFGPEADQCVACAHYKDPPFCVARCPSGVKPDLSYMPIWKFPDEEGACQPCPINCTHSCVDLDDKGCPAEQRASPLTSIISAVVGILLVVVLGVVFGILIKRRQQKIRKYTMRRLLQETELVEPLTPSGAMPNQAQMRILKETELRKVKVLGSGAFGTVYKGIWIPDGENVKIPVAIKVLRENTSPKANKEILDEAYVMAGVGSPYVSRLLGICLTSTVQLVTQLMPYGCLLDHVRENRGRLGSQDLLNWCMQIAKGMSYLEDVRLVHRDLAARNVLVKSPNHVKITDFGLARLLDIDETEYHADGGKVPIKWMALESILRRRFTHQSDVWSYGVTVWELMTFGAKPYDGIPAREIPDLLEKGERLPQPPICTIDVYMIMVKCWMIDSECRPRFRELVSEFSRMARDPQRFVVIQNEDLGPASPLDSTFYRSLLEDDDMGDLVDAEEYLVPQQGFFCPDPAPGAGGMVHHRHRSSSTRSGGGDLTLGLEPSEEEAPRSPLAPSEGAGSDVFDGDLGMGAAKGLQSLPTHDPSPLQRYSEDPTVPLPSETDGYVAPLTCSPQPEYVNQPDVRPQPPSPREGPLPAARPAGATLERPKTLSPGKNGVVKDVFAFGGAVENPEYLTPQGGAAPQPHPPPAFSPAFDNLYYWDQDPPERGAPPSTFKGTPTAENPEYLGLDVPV

CC1Cn2c(nnc2-c2ccc(F)cc2)S1 (stereo not drawn)
93.7%: viability [6, 17]
112%: viability [1]
95.2%: viability [6, 16]
inactive: Her2 level [2] 105% | viability [3] 112% | viability [4] 107% | viability [5] 93.7% | differential viability (reversal) ([6]; H69AR cells + 2 uM doxorubicin) -1.42% | inhibition [7] -2.4% | inhibition [8] -4% | growth inhibition [9] -9.71% | growth inhibition [10] -14.2% | viability increase [11] -0.42% | viability [12] 112% | viability [13] 101% | inhibition [14] 1.92% | RAM network inhibition [15] 3.35%

COc1ccc(OC)c(NC(=O)c2cn(C)c(=O)c3cc(OC)c(OC)cc23)c1
88.1%: viability [6, 16]
inactive: Her2 level [2] 104% | viability [3] 104% | viability [4] 97.2% | viability [5] 93.8% | differential viability (reversal) ([6]; H69AR cells + 2 uM doxorubicin) 5.68% | inhibition [7] -0.41% | inhibition [8] 28.7% | growth inhibition [9] -17.3% | growth inhibition [10] -19.3% | viability increase [11] -4.55% | viability [12] 99.6% | viability [13] 96.7% | inhibition [14] 0.435% | RAM network inhibition [15] 3.89%
104%: viability [1]
93.8%: viability [6, 17]

COc1cccc(-c2nnc(NC(C)=O)o2)c1
91.6%: viability [6, 16]
inactive: Her2 level [2] 99.5% | viability [3] 93.5% | viability [4] 103% | viability [5] 98.8% | differential viability (reversal) ([6]; H69AR cells + 2 uM doxorubicin) 7.19% | inhibition [7] -5.47% | inhibition [8] -4.33% | growth inhibition [9] -0.545% | growth inhibition [10] 1.75% | viability increase [11] -1% | viability [12] 101% | viability [13] 105% | inhibition [14] 1.76% | RAM network inhibition [15] 1.45%
93.5%: viability [1]
98.8%: viability [6, 17]

Cc1c(NC(=O)c2ccc(CN3CCc4ccccc4C3)cc2)c(=O)n(-c2ccccc2)n1C
95%: viability [1]
inactive: Her2 level [2] 109% | viability [3] 95% | viability [4] 94.3% | viability [5] 98.8% | differential viability (reversal) ([6]; H69AR cells + 2 uM doxorubicin) 4.51% | inhibition [7] -5.64% | inhibition [8] -4.83% | growth inhibition [9] -4.14% | growth inhibition [10] -6.79% | viability increase [11] 0.51% | viability [12] 79.6% | viability [13] 84.4% | inhibition [14] 0.845% | RAM network inhibition [15] 5.97%
98.8%: viability [6, 17]
94.3%: viability [6, 16]

Reference: PubChem BioAssay
